For 99 compounds, activity, negative = inhibition and AC50 results are on record in PubChem BioAssay AID1851 (National Center for Advancing Translational Sciences (NCATS), 2009).

Out of some 16,000 compounds screened, about 2,600 (16%) were called active. About 20% were inconclusive and are not listed. Not all results are given here. Unmarked numbers belong to inactive results. Calls follow the shape of the dose curve; as a rule, active = well fitted curve in the direction sought with a large enough effect; inconclusive = small, poorly fitted or top-dose-only effect, or effect the other way; inactive = no such curve, though single readings can be large or run the other way.
% is scaled to controls: 0 for no effect and ±100 for the full control effect.

The experiment deals with Cytochrome P450 2D6 (Homo sapiens) (UniProt P10635). As to the kind of experiment: Cytochrome panel assay with activity outcomes. Conditions: recombinant CYP, pro-luciferin dealkylation, luminescence, p450-cyp2d6; series mostly up to 57.1 µM.
Sequence of Cytochrome P450 2D6 (Homo sapiens) (P10635 whole entry, looked up): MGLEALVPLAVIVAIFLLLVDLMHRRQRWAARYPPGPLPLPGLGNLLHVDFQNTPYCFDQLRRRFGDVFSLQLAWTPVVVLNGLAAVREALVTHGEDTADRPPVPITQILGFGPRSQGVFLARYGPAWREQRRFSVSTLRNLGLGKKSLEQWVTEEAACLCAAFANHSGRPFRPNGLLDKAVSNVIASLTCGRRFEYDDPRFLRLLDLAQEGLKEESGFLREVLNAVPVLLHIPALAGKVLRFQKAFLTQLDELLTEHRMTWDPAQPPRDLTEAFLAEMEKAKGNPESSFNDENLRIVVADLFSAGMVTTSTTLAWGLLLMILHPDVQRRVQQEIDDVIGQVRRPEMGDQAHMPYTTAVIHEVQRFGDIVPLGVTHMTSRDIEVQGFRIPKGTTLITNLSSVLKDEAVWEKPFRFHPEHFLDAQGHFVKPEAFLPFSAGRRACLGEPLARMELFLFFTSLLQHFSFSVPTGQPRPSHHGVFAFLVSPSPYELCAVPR
As for `O=C(O)C[C@H](Cc1ccc2c(c1)OCO2)C(=O)O`, the activity, negative = inhibition was -3.42% [at 11.4 µM].
For the compound `CCOC(=O)CCc1c(C)nc2ncnn2c1C`, the AC50 result was “inactive”.
Regarding `O=C1C=C[C@@H](O)[C@H]2[C@@H]3C(=O)N(c4cccc(Oc5ccccc5)c4)C(=O)[C@@H]3CC[C@H]12`, the activity, negative = inhibition was -0.0224% [at 11.4 µM].
For the compound `CC(C)CN(Cc1c(O)ccc2c3c(c(=O)oc12)CCC3)CC(C)C`, the AC50 was 224 nM (active).
Turning to `Cc1ccc(NC(=O)/C(=C\c2ccc([N+](=O)[O-])cc2)NC(=O)c2ccccc2)cc1`, the AC50 entry is “inactive”.
For the compound `O=[N+]([O-])c1ccc([C@@H](Nc2ccccc2)c2ccc3cccnc3c2O)cc1`, the activity, negative = inhibition was -2.01% [at 11.4 µM].
For the compound `S=C1SCN(CCN2CCOCC2)CN1Cc1ccccc1`, the AC50 is 12600 nM (active).
Take `Cc1cc(C(=O)OCC(=O)NCCCN2CCCC2=O)c2ccccc2n1`: the AC50 result was “inactive”.
As for `NC(=O)N[C@H]1NC(=O)NC1=O`, the AC50 entry is “inactive”.
In the case of `Cc1ccc(C(=O)NCCCN2CCOCC2)cc1N1CCCC1=O`, the AC50 result was “inactive”.
For the compound `N#Cc1ccc(CN2CCCC3(CCN(C(=O)c4ccncc4)CC3)C2)cc1`, the AC50 entry is “inactive”.
As to `Fc1ccc(N2CCN(c3ccc4c(C(F)(F)F)cc(C(F)(F)F)nc4n3)CC2)cc1`, the AC50 entry is “inactive”.
`Cc1ccc2[nH]c(-c3ccccc3)c(CN(C)C)c(=O)c2c1`: the AC50 was 31.6 nM (active).
For `O=c1[nH]c2[nH]c(=S)[nH]c(=S)c2[nH]1`, the activity, negative = inhibition is -8.17% [at 11.4 µM].
On to `COCCn1c(=O)c(-c2cccc(Cl)c2)nc2cncnc21`, for which the AC50 entry is “inactive”.
Turning to `c1c[nH]c(CN2CCOCC2)n1`, the activity, negative = inhibition was -10.1% [at 11.4 µM].
Regarding `Nc1nc(-c2cc(-c3cccc4ccccc34)nc(N)n2)cc(-c2cccc3ccccc23)n1`, the activity, negative = inhibition is -0.19% [at 11.4 µM].
Regarding `COc1ccc(-n2c(=O)cnc3cnc(Oc4ccccc4)nc32)cc1`, the AC50 entry is “inactive”.
Take `N#CCCn1c(=O)c(-c2cccc(C#N)c2)nc2cnc(Oc3cccc(Cl)c3)nc21`: the AC50 entry is “inactive”.
Regarding `CC(C)OCCCN1C(=O)c2ccccc2C1C(=O)NC1CCCCC1` (centres undefined), the AC50 result is “inactive”.
Regarding `c1ccc2c(-c3c[nH]c4ccccc34)c3ccccc3nc2c1`, the AC50 was 10000 nM (active).
Turning to `C[N@+]1(CCC(=O)c2ccccc2)CC[C@H]2CC[C@H](C2)C1`, the activity, negative = inhibition is 10.5% [at 11.4 µM].
Take `OC(COCC1COc2ccccc2O1)CN1CCN(c2ccccc2F)CC1` (centres undefined): the AC50 was 2240 nM (active).
Take `Cc1cc(O)c(C(C)C)cc1NC(=O)Nc1cccc2ccccc12`: the activity, negative = inhibition is -5.76% [at 11.4 µM].
As for `Cc1ccc(-c2nn(C)c(=O)c3ccccc23)cc1CNC(=O)Cn1nc(-c2ccccc2)c2ccccc2c1=O`, the AC50 entry is “inactive”.
For the compound `Cc1cc(C)cc(N(C(=O)c2ccccn2)C(C(=O)NC2CCCCC2)c2cccs2)c1` (centres undefined), the AC50 result is “inactive”.
On the same count and under the same terms, in the case of `CN(C)CCCN1c2ccccc2Sc2ccc3ccccc3c21` it was 1260 nM (active); in that of `CS(=O)(=O)N1CCC2(CC1)CN(c1ccncc1)C2`, “inactive”; in that of `CN(C)c1ncc2nc(-c3ccc(F)cc3)c(=O)n(C3CC3)c2n1`, “inactive”.
For `Nc1nc(SCc2ccccc2Cl)cc(C(=O)O)n1`, the activity, negative = inhibition is 4.28% [at 11.4 µM].
`CC1CCCC(C)N1CC(O)COCC1COc2ccccc2O1` (centres undefined): the AC50 is 1780 nM (active).
Take `Cc1c(/C=N/NC(=O)c2ccc3c(c2)OCO3)cnn1C`: the AC50 entry was “inactive”.
Take `Cc1noc(C)c1C(=O)N1CCC2(CCN(Cc3ccccc3)CC2)CC1`: the AC50 result is “inactive”.
The same measure, in the same setting: then `Cc1cc(C(F)F)n2nc(C(=O)Nc3cccnc3Cl)nc2n1`, with “inactive”; and `Fc1ccc(Nc2ncncc2-c2ccoc2)cc1`, with “inactive”; and `Cc1ccc(C(=O)NC(=S)Nc2cc(-c3nc4ccccc4s3)ccc2C)cc1`, with “inactive”.
Regarding `CC1=CC(=C2C(=O)c3ccccc3C2=O)C=C(C)O1`, the AC50 entry is “inactive”.
For the compound `CCCN1C2=NCCCN2c2ccccc21`, the half-maximal activity concentration (AC50) is 7080 nM (active).
With `Cc1nc2cncnc2n(Cc2ccccc2)c1=O`, the AC50 result is “inactive”.
Take `C[C@@]12CC3CC(N)(C1)C[C@@](C)(C3)C2`: the AC50 entry is “inactive”.
With `CO[C@H]1COC(=O)[C@@H](C)COC(=O)[C@@H](COCc2ccccc2)NC(=O)C/C=C\[C@H]1C`, the activity, negative = inhibition is 6.49% [at 11.4 µM].
As for `CC(=O)Nc1ccc(NC(=O)Cn2c(-c3ccc(F)cc3)cnc2SCC(=O)Nc2c(C)cccc2C)cc1`, the AC50 entry is “inactive”.
`OC(COCC1COc2ccccc2O1)CN1CCc2ccccc2C1` (centres undefined): the AC50 was 447 nM (active).
Regarding `Cc1cc(OCC(F)(F)C(F)(F)C(F)(F)C(F)(F)C(F)(F)C(F)F)nc(N)n1`, the AC50 entry is “inactive”.
For the compound `Cc1cc(C)c2[nH]c(=O)c(CN(Cc3ccco3)C(=O)c3cccs3)cc2c1`, the AC50 entry was “inactive”.
Still for that read-out and setting: then `Cc1cc(C(C#N)c2cccc(Cl)c2)n2ncnc2n1` (centres undefined), with “inactive”.
For the compound `Cc1nc2cncnc2n(Cc2ccc(F)cc2)c1=O`, the AC50 entry was “inactive”.
Take `O=C(NCCCc1ccccc1)c1cccs1`: the AC50 entry was “inactive”.
For the compound `COCCn1c(=O)c(-c2cc(F)cc(F)c2)nc2cncnc21`, the AC50 result is “inactive”.
In the case of `Cc1cc(C(F)(F)F)n2nc(-c3cnn(C)c3C(F)(F)F)cc2n1`, the AC50 entry is “inactive”.
`CC(C)(C)N1C(=O)[C@H]2[C@H]3[C@H](O)[C@H](O)C/C(=N/NC(=O)OCc4ccccc4)[C@H]3CC[C@@H]2C1=O`: the activity, negative = inhibition was 6.89% [at 11.4 µM].
Take `COc1ccc(/C=C/C(=O)Nc2cc(C(F)(F)F)ccc2Cl)cc1`: the AC50 is 2820 nM (active).
For the compound `CC(=O)COc1ccc2c(C)c(C)c(=O)oc2c1`, the AC50 result is “inactive”.
Turning to `C[C@](N)(Cc1ccc(O)c(O)c1)C(=O)O`, the AC50 entry was “inactive”.
For `O=C(Oc1ccccc1)N1CCC[C@@]2(CCN(c3ncccn3)C2)C1`, the AC50 result was “inactive”.
`COc1ccc(CN2C(=O)CN(C3CCCCCC3)C(=O)C2c2ccc(OC)c(OC)c2)cc1` (centres undefined): the AC50 result is “inactive”.
For the compound `COCCn1c(=O)c(C)nc2cncnc21`, the AC50 entry is “inactive”.
Same read-out and setting: then `Cc1noc(C)c1C(=O)N1CCC[C@@]2(CCN(C(=O)Nc3cccc(F)c3)C2)C1`, with “inactive”; and `Cc1cnc(CNc2ccnc(-c3ccccc3C)n2)cn1`, with “inactive”; and `Cc1ccccc1NC(=S)NC(=O)c1cc(-c2ccccc2)nc2ccccc12`, with “inactive”.
`C[C@H](CN(C)C)C(=O)c1ccccc1C(=O)O`: the activity, negative = inhibition is 9.39% [at 11.4 µM].
As for `CCCN(CC1CC1)c1nc(C)nc(Nc2c(Cl)cc(Cl)cc2Cl)c1Cl`, the AC50 was 1580 nM (active).
Consider `NS(=O)(=O)c1ccc(NCc2nc3ccccc3[nH]2)cc1`, for which the activity, negative = inhibition was -10.2% [at 11.4 µM].
With `Cc1cc(N2CCN(C)CC2)nc2ccc(NC(=O)CCC(=O)NCc3ccco3)cc12`, the AC50 result is “inactive”.
Regarding `O=c1nc(-c2ccccc2)n(-c2ccccc2)c2ncccc12`, the AC50 entry is “inactive”.
For `C=C(C)[C@H]1CC=C(C)/C(=N/NC(=O)CNc2ccccc2OC)C1`, the AC50 entry is “inactive”.
Take `CCOC(=O)c1c(NC(C)=O)sc2c(OC)cccc12`: the AC50 result is “inactive”.
On to `CCOC(=O)c1cc(NC(=O)c2ccc(C)cc2)c(=O)oc1-c1ccccc1`, for which the AC50 entry is “inactive”.
In the case of `O=C(O)CC[C@@H](C(=O)O)N1C(=O)[C@@H]2[C@@H]3CC[C@H](C3)[C@@H]2C1=O`, the activity, negative = inhibition is 13.3% [at 11.4 µM].
Turning to `N#CCCn1c(=O)cnc2cnc(N3CCOCC3)nc21`, the AC50 result is “inactive”.
As for `COc1ccc(CC(=O)Nc2ccc(-c3noc(-c4cccc(OC)c4)n3)cc2)cc1`, the AC50 entry was “inactive”.
Take `COc1ccc(-c2nc3cnc(N4CCOCC4)nc3n(CCc3ccccc3)c2=O)cc1`: the AC50 result is “inactive”.
`Cc1ccc2oc(-c3cccc(NC(=S)NC(=O)/C=C/c4ccco4)c3)nc2c1`: the AC50 result is “inactive”.
Take `c1csc(CNc2ccnc(-c3ccc4c(c3)OCO4)n2)c1`: the AC50 was 501 nM (active).
Still for that read-out and setting: then `COc1ccc(C(=O)N2CCC3(CCN(Cc4ccncc4)CC3)CC2)cc1`, with “inactive”; and `Nc1nc2ncc(CNc3ccc(C(=O)N[C@@H](CCC(=O)O)C(=O)O)cc3)nc2c(=O)[nH]1`, with “inactive”.
Regarding `COc1ccc(NC(=O)CSc2nnc(C3CC3)n2-c2ccccc2)cc1`, the AC50 result was “inactive”.
In the case of `Cc1ccc(-c2csc(C(C#N)=C3CCCC3)n2)cc1`, the AC50 result was “inactive”.
For the compound `CC1(C)CC(=O)C(CCC(=O)c2ccccc2)C(C)(C)N1` (centres undefined), the AC50 is 891 nM (active).
Regarding `COc1ccc(NC(=O)c2ncn[nH]2)cc1`, the AC50 result is “inactive”.
Still for that read-out and setting: in the case of `COc1cc2c(cc1OC)C(C(=O)Nc1ccc3c(c1)OCCO3)C(c1cccnc1)N(C)C2=O` (centres undefined) it was “inactive”.
With `Cc1nc2c([nH]1)c(=O)n(C)c(=O)n2Cc1ccco1`, the AC50 result is “inactive”.
In the case of `C[C@@H](C(=O)Cc1ccc2ccccc2c1)[C@@H]1C[C@@]1(C)[C@@H](NP(=O)(c1ccccc1)c1ccccc1)c1ccccc1`, the AC50 result is “inactive”.
Regarding `N#Cc1ccccc1-c1cncnc1NCc1cccnc1`, the AC50 entry is “inactive”.
Same read-out and setting: then `CNc1nc(C)cc(C)c1S(=O)(=O)c1ccc(C)cc1`, with “inactive”; and `O=C(NCCc1ccccc1)N1c2ccccc2Sc2ccccc21`, with 20000 nM (active).
For `COc1ccc2c(c1)OC1=C(C(=O)CCC1)C2C1=C(O)CCCC1=O` (centres undefined), the AC50 result is “inactive”.
Turning to `CN1CCN(CCc2ccc(Cl)c(Cl)c2)CC1`, the half-maximal activity concentration (AC50) is 12600 nM (active).
Same read-out and setting: then `CN(CCc1ccc(Cl)c(Cl)c1)CCN1CCCCCC1`, with 126 nM (active); and `Cn1c(=O)c(-c2ccc(Cl)cc2)nc2cnc(Oc3cccc(Cl)c3)nc21`, with “inactive”; and `Cc1cccc(CNc2cc(-c3ccc(C(=O)N(C)C)cc3)ncn2)c1`, with “inactive”.
For `COc1cccc(/C=N/NC(=O)c2nc(-c3ccccc3)cc(-c3ccccc3)n2)c1`, the AC50 entry was “inactive”.
On the same count and under the same terms, in the case of `CCN(CC)C(=O)CSc1nnc(CNc2ccc(F)cc2)o1` it was “inactive”; in that of `O=C1c2ccccc2C2=Nc3ccccc3SC(c3ccccc3F)C12` (centres undefined), “inactive”; in that of `CC(C)(C)c1ccc(O)c(CN(Cc2cc(C(C)(C)C)ccc2O)C2CCCCC2)c1`, 501 nM (active).
As to `Cc1cnc(CNc2cc(-c3ccc(C(=O)N(C)C)cc3)ncn2)cn1`, the AC50 result is “inactive”.
The same measure, in the same setting: in the case of `NC(=O)C1(N2CCCCC2)CCN(C(=O)c2cccn3c(=O)c4cc(Cl)ccc4nc23)CC1` it was “inactive”; in that of `COc1ccc(C(Cl)=C(c2ccc(OC)cc2)c2ccc(OC)cc2)cc1`, “inactive”; in that of `CCN(CC)CCOc1ccc(/C(=C(\Cl)c2ccccc2)c2ccccc2)cc1`, 5010 nM (active).

The term AC50 denotes the midpoint of the concentration-response curve, whichever way the signal moves.
